Reference: PubChem BioAssay
Values without a mark were called inactive. Activity calls are given as the source filed them. Unless noted, no rule for the calls is given here.

What was measured:
[1] = compounds altering circadian rhythm period length – cell-based, LOPAC library, luminescence reporter (AID 2774); conditions: circadian reporter cells, at 7 µM, actives lie on both sides;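 also: values are relative to mean of DMSO wells on each plate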
[2] = test system: Hepatitis C virus NS3 helicase; experiment: blockers of NS3h binding to ssDNA – biochemical, fluorescence polarization, LOPAC1280 library, primary screen (AID 687035; in the data active = inhibition above about 37%); conditions: Purified HCV NS3 helicase, Cy5-dT15 ssDNA binding fluorescence polarization; hits give high values; concentration not given here
[3] = compounds altering Cy5-DNA-NS3h complex signal – biochemical, LOPAC1280, artefact control for HCV NS3 helicase inhibitor project (AID 687037); conditions: Cy5-DNA-NS3h complex fluorescence interference counterscreen
[4] = blockers of cellular phospholipid synthesis – cell-based, LOPAC library, screen 4, primary screen (AID 1347384); conditions: animal cells, phospholipid biosynthesis inhibition screen; at 10 µM

Row | Structure (SMILES) | period change [1] | inhibition [2] [%] | fluorescence ratio (interference) [3] | outcome [4]
1 | CCC(C)N(C)C(=O)c1cc2ccccc2c(-c2ccccc2Cl)n1 (stereo unspecified) | 0.03 h | 0 | 1 | inactive
2 | O=C1NC(=O)C(c2ccccc2[N+](=O)[O-])=C1Nc1ccc(O)c(Cl)c1 | 0.15 h | -2 | 1 | inactive
3 | O=C1Nc2ccc(I)cc2/C1=C/c1cc(Br)c(O)c(Br)c1 | -0.055 h | – | – | –
4 | Nc1ncnc2nc(-c3ccc(N4CCOCC4)nc3)cc(-c3cccc(Br)c3)c12 | – | -6 | 0.9 | –
5 | Oc1ccc2ccccc2c1SSc1c(O)ccc2ccccc12 | – | 3 | 1 | inactive
6 | NC(=O)c1ccc2[nH]ccc2c1 | – | 0 | 1 | inactive
7 | COc1cc2c(cc1O)CC[C@@H]1[C@@H]2CC[C@]2(C)[C@@H](O)CC[C@@H]12 | -1.4 h (active) | -1 | 1 | inactive
8 | CC(C)N(CCC(=O)c1ccc2ccccc2c1)Cc1ccccc1 | 0 h | -3 | 0.9 | inactive
9 | COc1cc(SC)ccc1C(=O)N1CCC(Cc2ccccc2)CC1 | – | 1 | 1 | inactive
10 | O=C1c2ccccc2-c2n[nH]c3cccc1c23 | 1.23 h (active) | 1 | 1 | inactive
11 | O=Nc1c(-c2c(O)[nH]c3ccccc23)[nH]c2ccccc12 | -0.845 h (active) | 0 | 1 | active
